The test system of the first assay is PXR homodimer (NR concentration 270 nM). Briefly: PBM binding z-score (relative to random genomic background probes); higher = stronger binding; sequences stand for … in GC…GCGATTGACAGCGTAGAATGAAGG
The method, boiled down: (§1)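 Probes were double-stranded and carried 34-nt variable regions with direct-repeat seeds, single-nucleotide variants, half-site ablations and random human genomic background sequences, printed on custom Agilent 4×180K protein-binding microarrays. Arrays were incubated 1 h with ligand-free nuclear receptor dimers in PBS pH 7.4, 2% milk, 0.02% Triton X-100, 1 mM DTT, 0.2 mg/mL BSA and 0.4 mg/ml salmon testes DNA. Antibodies against each partner (one per run) detected binding, and scanned fluorescence was regression-normalized. Binding z-scores use the random background probes as reference.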
With CTACCAAGGTGGACAAGGTCGTTGATTACTATTC, the PBM binding z-score came out at 0.687.

In turn, AGAGTGAGGTTAAGATCAGGGAAACAGAATACAT displayed a PBM binding z-score of 1.51.

In turn, CCAGACAGGTGAAAGGGAACTCAGTCTGGTACGC yielded a PBM binding z-score of -0.23.

As to CGAACTAGGTCATGGACAGTGAATCTCCGCACGC, the PBM binding z-score was -0.279.

As for CGACCTAGGTCATCCAGGACAGTGAATACATTGA, the PBM binding z-score is 0.923.

As to TAGCCTAGGTCATGCGGGCCACTATAGTGTCGGC, the PBM binding z-score is -0.634.

Regarding ACTAGCAGGCCCAGTTTGGGTCACTCAAACAAAG, the PBM binding z-score is -0.753.

Sequence TAGCCTAGGTCATTCAGGTGCCAGTATAGAAAGC came in with a PBM binding z-score of 0.327.

With ATCCCTAGGTAAAGATAGTTCAGTGAATGCAAAT, the PBM binding z-score turned out to be 0.666.

Regarding CAAACTAGGGCACCGGAAGGTCAAAGTCCGCATG, the PBM binding z-score was 0.773.

Consider CCCCGGAGGACAACAGGAGGTCAGAGCTGCCAGA, for which the PBM binding z-score amounted to 0.777.

In turn, CAAACTAGGTCAAGAGGGCAAAGTCCGCTTCCCG displayed a PBM binding z-score of 0.703.

Take ATCCAAAGGTCGACGAGGTGAGTATACACCGTTT: the PBM binding z-score worked out at 0.52.

For the sequence TATACAGGGTCAAACGCCAGAGTACGAATGTCGA, the PBM binding z-score turned out to be 0.94.

Consider ACTAGCAGGCCAAGTCTGGGTCACTCAAACAAAG, for which the PBM binding z-score was -0.106.

In the case of GCAGACAGGTGAAACGCAGGTGACTCAGGGTGGC, the PBM binding z-score is -0.467.

With ATCTGTAGGTAACCAAGTTCAGTGAATGCCGAAC, the PBM binding z-score was determined as 1.73.

The sequence CTTACTGGGCCATTCAGAGGTCATTGATCATATG had a PBM binding z-score of 2.99.

ATACCAAGGTGATCGTGAGGTCGTTCATACTAAC: the PBM binding z-score came out at 2.03.

In turn, TAGCCTAGGTCATTCAGTGGCCAGTATAGAAAGC showed a PBM binding z-score of -0.355.

In the case of AGTCAAAGTTCCCTAGGTAACGTAAGATTCAGCT, the PBM binding z-score was -0.697.

TCTTGTAGATCAAGCAGGTGAAGAAAGCCTGAGT showed a PBM binding z-score of -0.139.

As to CCTAGTTGGTCAAAGTCACACACGCTATAGGTAC, the PBM binding z-score came to 0.736.

In the case of CCTAGTTGGTCGAGGTCACACACGCTATAGGTAC, the PBM binding z-score was 3.73.

With GATACAGGGTCAAGGCCAGAGTTCGCGTATTGAT, the PBM binding z-score was 1.99.

As to CCAACTAGGTCAAGGACAGTGAATCTCCGCACGC, the PBM binding z-score turned out to be 0.209.

In turn, TCTTGTAGATCAGCATGTTAAGAAAGCTGGCCAA gave a PBM binding z-score of -0.264.

In turn, ACTTACGGGTCAACGAGGTTATAGCGCGCGTATA returned a PBM binding z-score of 3.53.

Consider CGTCCAAGGTCAAAGATCAGTGAAGAGATGACGG, for which the PBM binding z-score is 1.01.

For the sequence CCTTACGGGTCGAGGTTATAGCACGGGTGGTACG, the PBM binding z-score is 0.209.

GCTGACAGGTGAAACGCAGGTAACTCAGGGTGGC registered a PBM binding z-score of -0.797.

In turn, CCTACTGGTCCACGAAAGGTCATTGATTCAGTGA gave a PBM binding z-score of 3.24.

CCAACTGGGGCAAGGTTACCATAACGCACAGCCA had a PBM binding z-score of 0.0268.

With GCTGCTAGGTCAGGTTGGTCACCTAACGGGTACG, the PBM binding z-score was -0.213.

For the sequence CCGACTGGGGCAAAGGGTACCATACTCAGTACGA, the PBM binding z-score is -0.353.

ATCTCTAGGTAAGACTAAGTTCAGTGAAGAACGC registered a PBM binding z-score of 1.82.

Sequence TCTATTAGTTTATTAGGGCAACCGAAACAGCGGA registered a PBM binding z-score of 1.21.

Regarding CCTTACGGGCCACTCCAGGTTATAGCATCGGAGT, the PBM binding z-score was 0.0587.

With TCTTGTAGATCAAGCACGTTAAGAAAGCCTGAGT, the PBM binding z-score is -0.148.

Another assay deals with RARa:RXR (NR concentration 270 nM, RXRa partner concentration 90 nM). The assay is described as above. The method in brief: as §1
CTACCAAGGTGGACAAGGTCGTTGATTACTATTC came in with a PBM binding z-score of 1.16.

The sequence AGAGTGAGGTTAAGATCAGGGAAACAGAATACAT showed a PBM binding z-score of 2.02.

The sequence CCAGACAGGTGAAAGGGAACTCAGTCTGGTACGC showed a PBM binding z-score of 0.13.

The sequence CGAACTAGGTCATGGACAGTGAATCTCCGCACGC gave a PBM binding z-score of 2.43.

CGACCTAGGTCATCCAGGACAGTGAATACATTGA: the PBM binding z-score was found to be 3.21.

As for TAGCCTAGGTCATGCGGGCCACTATAGTGTCGGC, the PBM binding z-score worked out at 2.72.

Sequence ACTAGCAGGCCCAGTTTGGGTCACTCAAACAAAG gave a PBM binding z-score of 0.833.

For TAGCCTAGGTCATTCAGGTGCCAGTATAGAAAGC, the PBM binding z-score was 2.34.

Sequence ATCCCTAGGTAAAGATAGTTCAGTGAATGCAAAT showed a PBM binding z-score of 0.665.

On to CAAACTAGGGCACCGGAAGGTCAAAGTCCGCATG, for which the PBM binding z-score was 4.68.

On to CCCCGGAGGACAACAGGAGGTCAGAGCTGCCAGA, for which the PBM binding z-score came to 2.7.

The sequence CAAACTAGGTCAAGAGGGCAAAGTCCGCTTCCCG registered a PBM binding z-score of 3.96.

ATCCAAAGGTCGACGAGGTGAGTATACACCGTTT yielded a PBM binding z-score of 3.62.

For TATACAGGGTCAAACGCCAGAGTACGAATGTCGA, the PBM binding z-score came out at 5.61.

The sequence ACTAGCAGGCCAAGTCTGGGTCACTCAAACAAAG returned a PBM binding z-score of 1.59.

With GCAGACAGGTGAAACGCAGGTGACTCAGGGTGGC, the PBM binding z-score came to 0.675.

For ATCTGTAGGTAACCAAGTTCAGTGAATGCCGAAC, the PBM binding z-score came out at 0.813.

Regarding CTTACTGGGCCATTCAGAGGTCATTGATCATATG, the PBM binding z-score turned out to be 4.16.

ATACCAAGGTGATCGTGAGGTCGTTCATACTAAC came in with a PBM binding z-score of 2.01.

TAGCCTAGGTCATTCAGTGGCCAGTATAGAAAGC gave a PBM binding z-score of 2.22.

As to AGTCAAAGTTCCCTAGGTAACGTAAGATTCAGCT, the PBM binding z-score is -0.125.

On to TCTTGTAGATCAAGCAGGTGAAGAAAGCCTGAGT, for which the PBM binding z-score amounted to 0.061.

The sequence CCTAGTTGGTCAAAGTCACACACGCTATAGGTAC yielded a PBM binding z-score of 0.303.

Turning to CCTAGTTGGTCGAGGTCACACACGCTATAGGTAC, the PBM binding z-score turned out to be 5.08.

Consider GATACAGGGTCAAGGCCAGAGTTCGCGTATTGAT, for which the PBM binding z-score amounted to 5.07.

Sequence CCAACTAGGTCAAGGACAGTGAATCTCCGCACGC yielded a PBM binding z-score of 2.01.

The sequence TCTTGTAGATCAGCATGTTAAGAAAGCTGGCCAA registered a PBM binding z-score of 0.0601.

In turn, ACTTACGGGTCAACGAGGTTATAGCGCGCGTATA gave a PBM binding z-score of 5.29.

In turn, CGTCCAAGGTCAAAGATCAGTGAAGAGATGACGG yielded a PBM binding z-score of 5.63.

For CCTTACGGGTCGAGGTTATAGCACGGGTGGTACG, the PBM binding z-score stood at 1.61.

Sequence GCTGACAGGTGAAACGCAGGTAACTCAGGGTGGC returned a PBM binding z-score of 0.499.

As for CCTACTGGTCCACGAAAGGTCATTGATTCAGTGA, the PBM binding z-score was 5.86.

Regarding CCAACTGGGGCAAGGTTACCATAACGCACAGCCA, the PBM binding z-score was determined as 0.879.

With GCTGCTAGGTCAGGTTGGTCACCTAACGGGTACG, the PBM binding z-score stood at 1.27.

CCGACTGGGGCAAAGGGTACCATACTCAGTACGA registered a PBM binding z-score of 0.544.

For the sequence ATCTCTAGGTAAGACTAAGTTCAGTGAAGAACGC, the PBM binding z-score is 1.14.

TCTATTAGTTTATTAGGGCAACCGAAACAGCGGA: the PBM binding z-score came to 0.944.

The sequence CCTTACGGGCCACTCCAGGTTATAGCATCGGAGT registered a PBM binding z-score of 0.0279.

TCTTGTAGATCAAGCACGTTAAGAAAGCCTGAGT had a PBM binding z-score of 0.501.

The record behind these values is the supplement of paper PMC6555819.
